The structures appear in SMILES notation. “And” between values parts separate entries of the source, which are not always exact repeats. Equal values may be shown once. Results filed as inconclusive are left out. A number with no mark means an inactive call. Calls follow the shape of the dose curve; as a rule, active = well fitted cell-killing curve with a large enough effect in the repeat runs; inconclusive = weak or mixed curves; inactive = flat fitted curve, though single readings scatter.
% is scaled to controls: 0 for no effect and ±100 for the full control effect.

The test can be described thus: qHTS assay for small molecule agonists of the antioxidant response element (ARE) signaling pathway measured by Nrf2-dependant transcriptional activity - cell viability counter screen (AID 720653). The conditions noted are these: ARE-bla HepG2 viability, CellTiter-Glo ATP luminescence, 16 h; active compounds read low. An excerpt: National Center for Advancing Translational Sciences [NCATS] NIH Chemical Genomics Center [NCGC] U.S. Environmental Protection Agency [EPA] National Institutes of Environmental Health Sciences [NIEHS] National Toxicology Program [NTP] Assay Overview: Oxidative stress has been implicated in the pathogenesis of a variety of diseases ranging from cancer to neurodegeneration. The antioxidant response element (ARE) signaling pathway plays an important role in the amelioration of oxidative stress. The CellSensor ARE-bla HepG2 cell line (Invitrogen) can be used for analyzing the Nrf2/antioxidant response signaling pathway. Nrf2 (NF-E2-related factor 2) and Nrf1 are transcription factors that bind to AREs and activate these genes. The CellSensor ARE-bla HepG2 cell line contains a beta-lactamase reporter gene under control of the Antioxidant Response Element (ARE) stably integrated into HepG2 cells. The activation of the report gene under culture conditions can be detected by fluorescence intensity. The cytotoxicity of the compounds against the ARE-bla HepG2 cell line was quantified by measuring the intracellular ATP content.
Assay Protocol Summary: ARE-bla HepG2 cells were dispensed at 2,000 cells/5 ul/well in 1536-well black wall/clear bottom plates using a Multidrop Combi (ThermoFisher Scientific, Waltham, MA) dispenser. After the assay plates were incubated at 37C/5% CO2 for 5 hrs, 23 nL of compounds dissolved in DMSO, positive controls or DMSO only was transferred to the assay plate by a pintool work station (Kalypsys, San Diego, CA). The plates were incubated at 37C/5% CO2 for 16 hrs. After 1 uL of LiveBLAzer B/G FRET substrate was added using a Flying Reagent Dispenser (FRD) (Aurora Discovery, San Diego, CA), the assay plates were incubated at room temperature for 2 hrs. The fluorescence intensity was measured by an Envision (PerkinElmer, Shelton, CT) plate reader. Cell viability using CellTiter Glo viability assay (Promega, Madison, WI) was also measured by adding 4 ul/well of CellTiter-Glo reagent into the same assay plate using a FRD. After 30 min incubation at room temperature, the luminescence intensity in the plates was measured using a ViewLux (PerkinElmer) plate reader.
A general note: qHTS replaces the single test concentration by a dilution series.
For the compound `O=C(O)C(Cl)Br` (stereo not given), the max response was 3.95%. Take `Cc1ccc(N)cc1Cl`: the max response was 7.4%. Take `Cc1ccc(OP(=O)(Oc2ccc(C)cc2)Oc2ccc(C)cc2)cc1`: the max response was -0.985% and -5.89%. Then `c1ccoc1`, with 9.49%; and `C=CC(=O)OCCO`, with -2.67%; and `CC1CC(=O)O1` (stereo not given), with -3.76%. Then `c1ccc(OCC2CO2)cc1` (stereo not given), with 0.104%; and `O=Cc1ccc2c(c1)OCO2`, with 2.8%. Then `N#C/C=C/C#N`, with -28.1%; and `Cc1ccccc1[N+](=O)[O-]`, with 11.5%; and `COC(=O)c1ccccc1N`, with -7.9%.

For `CCC[N+](=O)[O-]`, the max response was -3.7%. The same measure for `[N-]=[N+]=[N-]`: -8.07%. Then `c1ccc2c(c1)CCNC2`, with 5.02%; and `CCOP(=S)(OCC)Oc1nc(Cl)c(Cl)cc1Cl`, with 0.0448% [middle of 4 runs]. Then `CCN(N=O)C(N)=O`, with 1.02%; and `OC[P+](CO)(CO)CO`, with -17.6% and -11.9%. As to `CC(C)Br`, the max response was -6.22%. Regarding `CCCCOCC1CO1` (stereo not given), the max response was -2.9%.

Consider `Cc1cc(-c2cc(C)c(N)c(C)c2)cc(C)c1N`, for which the max response is -5.77%. Then `CN(C)C(=O)Nc1cccc(C(F)(F)F)c1`, with -4.03% and 2.07%; and `Cl/C=C/CCl`, with -1.22%. For `S=c1[nH]c2ccccc2[nH]1`, the max response is 2.67%.

In the case of `Oc1ccc(Cl)c(Cl)c1Cl`, the max response was 13.8%. The same measure for `CC(C)C#N`: 1.74%; for `OCCOCCO`: -0.406%. Then `CNC(=O)O/N=C/C(C)(C)S(C)=O` (stereo not given), with 1.76% and 2.37%; and `CCCC[N+](=O)[O-]`, with -1.65%; and `BrCCc1ccccc1`, with -7.12%. The same measure for `Nc1ccc(-c2ccccc2)cc1`: 5.56%; for `CCNCC`: 14.5%. In the case of `O=C(O)C(Cl)(Cl)Br`, the max response was -4.89%. As to `CCCCC(=O)Cl`, the max response was 2.67%.

As to `Oc1c(Cl)c(Cl)cc(Cl)c1Cl`, the max response is -2.21%. Then `BrC(Br)Br`, with -14.5%; and `CCCCCCCCCCCCCl`, with -2.45%; and `Oc1cc(Cl)ccc1Cl`, with 14.5% and -2.04%. Then `C1CC2OC2CC1C1CO1` (stereo not given), with -8.97% and -5.29%; and `CCOC(=O)CC(SP(=O)(OC)OC)C(=O)OCC` (stereo not given), with 0.403% and 18.9%. The same measure for `COc1ccccc1N`: 6.75%.

These data come from PubChem BioAssay (NCATS).
